From PubChem BioAssay (NCI)
About 83,000 compounds went through this panel and 20% of them were active in at least one assay; those are over-represented in the sample as a whole.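 Percent growth is the endpoint: 0 to 100 indicates growth inhibition (40 means 60% inhibition), 0 means no net growth, and negative values indicate cell death.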 Values without a mark were called inactive. Activity calls are given as the source filed them. Rule for the calls: active = growth percent below 10; inactive = the rest.

Test system: HL-60(TB) leukemia
Assay: NCI-60 one-dose screen, 48 h (100 = growth as untreated, 0 = no growth, -100 = all killed)
Details: 10 µM unless noted

SMILES | growth
O=C(Cc1ccc(/C=C/C(=O)c2ncc[nH]2)cc1)Nc1cc(F)c(F)c(F)c1 | 7.25% (active)
COc1ccc(-c2ccc3c(N4CCOC[C@@H]4C)nc(N4CCOC[C@@H]4C)nc3n2)cc1CO | 22.6%
O=c1ncc(-c2ccc(C(F)(F)F)cc2)c(NC2CCCCCC2)[nH]1 | 23.3%
Fc1ccc(NC(=S)c2ccccc2)cc1 | 102%
CCCCOc1c(N)cccc1C(=O)OCCN(CC)CC | 64.3%
CNC(=O)c1cn2c3c(c(N4CCN(C)CC4)c(F)cc3c1=O)OC[C@@H]2C | 99.3%
Cc1[nH]n(C(=O)c2ccncc2)c(=O)c1N=Nc1ccc(O)c(C(=O)O)c1 | 53.4%
OCCNc1nc(NCCO)nc(Nc2ccc(C3=NN(c4cc(Cl)cc(Cl)c4)C(c4ccc(Cl)cc4)C3)cc2)n1 (stereo not given) | 13.7%
COc1cc(OC)c(/C=C/c2cc[n+](C)c3ccccc23)c(OC)c1 | -25.6% (active)
C1CCN(c2nc(N3CCCCC3)nc(N3CCOCC3)n2)CC1 | 112%
C[n+]1ccccc1/C=C/c1ccc2cccc(O)c2n1 | 79.2%
O=C(/C=C/c1ccc(Br)cc1)c1ccc(-n2cc(CN3CCN(c4cc5c(cc4F)c(=O)c(C(=O)O)cn5C4CC4)CC3)nn2)cc1 | 94.3%
O=C(CS)OCC(COC(=O)CS)(COC(=O)CS)COC(=O)CS | 67.2%
CCN1C(=O)N(CC)C2C1NN=C1SCC(=O)N12 (stereo not given) | 99.1%
CCCC[N+](C)(N)CCCC | 104%
CC/C(=N/NC(N)=O)c1ccccc1 | 101%
c1c2c(cc3c1OCO3)Cc1cc3c(cc1Cc1cc4c(cc1C2)OCO4)OCO3 | 116%
Cc1ccc2c(c1)C(C)Cc1c(ncnc1-n1cnc3cc(C)ccc31)N2C (stereo not given) | -22% (active)
O=C(/C=C/c1ccc(Cl)cc1)c1ccc(NC(=O)N2CCN(c3cc4c(cc3F)c(=O)c(C(=O)O)cn4C3CC3)CC2)cc1 | 94.2%
OC(c1cc2c(Cl)cc(Cl)cc2c2cc(C(F)(F)F)ccc12)C1CCCCN1 (stereo not given) | -39.1% (active)

SMILES | growth
O=C(Nc1ccccc1O)c1ccc(CNc2ccnc(C(F)(F)F)c2)cc1 | -32.9% (active)
CCn1c(O)c(/C=N/NC(=O)C(C)c2ccc(CC(C)C)cc2)sc1=S (stereo not given) | -32.5% (active)
Nc1c(C(=O)Nc2ccccn2)sc2nc3c(cc12)CCCC3 | 5.35% (active)
O=C(NCc1ccc(Cn2c(=O)sn(-c3ccccc3)c2=O)cc1)OCc1ccc2cccc(O)c2n1 | -56.8% (active)
Cc1nn(-c2ccccc2)c2c1N=c1s/c(=C\c3cn(-c4ccccc4)nc3-c3ccc(Cl)cc3)c(=O)n1C(C)N2 (stereo not given) | 78.5%
CCOc1ccc(C2N(c3cc(OC)c(OC)c(OC)c3)C(=O)C2(F)F)cc1 (stereo not given) | -16% (active)
COc1ccc(-c2cc(-c3nnc(SCC(=O)Nc4ccc(C(C)=O)cc4)n3-c3ccccc3)c3ccccc3n2)cc1OC | 100%
Cl.Fc1c[c-]c(-c2ccccn2)c(F)c1.[Pt].c1ccc([PH+](C[PH+](c2ccccc2)c2ccccc2)c2ccccc2)cc1 | -33.7% (active)
Oc1ccccc1/C=N/N=C\c1ccccc1Cl | 30.9%
N=C(N)c1ccc(-c2ccc(-c3ccc(Cl)cc3Cl)o2)cc1 | -60.8% (active)
COc1cc(/C=C/C(=O)c2ccc(Nc3nc(NCCO)nc(N4CCOCC4)n3)cc2)cc(OC)c1OC | -28.6% (active)
CCOS(=O)(=O)c1c(C(C)C)cc(C(C)C)cc1C(C)C | 89%
COc1cc(-c2cc(-c3ccc(Nc4ccnc5cc(Cl)ccc45)cc3)nc(N3CCOCC3)n2)cc(OC)c1OC | 68.2%
O=C1/C(=C/c2ccccc2Br)COc2ccc(O)cc21 | 17.1%
CCCC(C(=O)OCC)C(C)OC(=O)OCC (stereo not given) | 87.8%
COc1cnc2c(c1)C(=O)c1c-2n(CCCBr)c(=O)c2cc([N+](=O)[O-])ccc12 | 5.74% (active)
FC(F)(F)c1nn[nH]n1 | 102%
S=C(N/N=C/c1cc(Cl)cc(Cl)c1)NC12CC3CC(CC(C3)C1)C2 | 104%
COc1ccc2nc3cc(Cl)ccc3c(NCCCNCCO)c2c1 | -14.3% (active)
CN1C(=O)/C(=C\c2nc([P+](c3ccccc3)(c3ccccc3)c3ccccc3)c(N3CCOCC3)o2)SC1=S | -15.1% (active)
